High-throughput results: PubChem, several laboratories
EP2 modulator = EP2 receptor (human) modulation. P43116. EP2-expressing cells, cAMP HTRF FRET, PGE2 co-stimulation. induction, % at 25 µM. 0.83% of 260,000 active;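 active = compounds whose cAMP rise, as percent of the full-agonist control response, exceeds 60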;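 also: rat C6 glioma line stably carrying human EP2 under a CMV promoter; the protocol text gives 20 µM as final concentration; 100% = response of wells given 1 µM PGE2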
PG9 Ab binder = PG9 antibody binding by small molecule. TR-FRET gp120-PG9 antibody binding. inhibition, % at 6.7 µM. 0.43% of 360,000 active; in the data active = inhibition above about 8.5%
RAM network inh = inhibitors of the yeast RAM network | 1.8% of 190,000 active | AID 868 | inhibition, % at 50 µM | S. cerevisiae dse1pr::URA3 reporter, 5-FOA growth OD615, 2 d; analog-sensitive cbk1-as2 kinase mutant strain;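 active = inhibition above a set limit, 3 SD over mean compound inhibition, cut at about 8.4% in these data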;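 also: 0% = DMSO-only wells with no growth and 100% = 10 µM 1-NA-PP1 full growth; inhibition rescues growth on 5-FOA so higher OD means more RAM inhibition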
NR1D1 modulator = modulates human Rev-erb alpha binding to DNA | Rev-erbα–FITC-DNA binding, fluorescence polarization, 90 min | activity, % at 10 µM | 0.79% of 370,000 active | P20393;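 active = activity above about 14%, limit read from the data; passing the limit was not always enough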;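 also: 0% = DMSO wells with 35 nM protein and 100% = DMSO wells with 750 nM protein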
Target sequence (P20393 whole entry, looked up): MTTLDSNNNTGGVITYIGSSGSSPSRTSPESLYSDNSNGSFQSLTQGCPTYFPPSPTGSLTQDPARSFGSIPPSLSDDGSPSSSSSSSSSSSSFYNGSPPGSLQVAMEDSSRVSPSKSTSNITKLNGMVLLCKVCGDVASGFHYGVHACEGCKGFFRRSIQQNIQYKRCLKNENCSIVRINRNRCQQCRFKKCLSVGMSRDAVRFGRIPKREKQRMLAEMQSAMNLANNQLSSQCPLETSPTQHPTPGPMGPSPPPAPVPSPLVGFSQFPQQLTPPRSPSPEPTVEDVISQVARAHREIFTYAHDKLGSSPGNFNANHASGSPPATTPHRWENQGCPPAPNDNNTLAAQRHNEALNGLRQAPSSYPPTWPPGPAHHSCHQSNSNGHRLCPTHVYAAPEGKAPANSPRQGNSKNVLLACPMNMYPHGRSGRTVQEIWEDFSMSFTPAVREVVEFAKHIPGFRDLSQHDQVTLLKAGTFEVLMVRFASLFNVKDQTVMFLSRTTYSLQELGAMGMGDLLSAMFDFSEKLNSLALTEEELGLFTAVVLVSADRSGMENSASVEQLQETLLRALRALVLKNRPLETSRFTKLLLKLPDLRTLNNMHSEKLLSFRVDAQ
PGE2 EP2 inh = inhibitors of human EP2 prostaglandin E2 receptor. P43116. C6 glioma cells expressing human EP2, cAMP TR-FRET; cells stimulated with saturating PGE2. inhibition, % at 25 µM. 0.52% of 260,000 active;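 active = percent inhibition above 40 after rounding to a whole number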;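 also: rat C6 glioma host cells with rolipram phosphodiesterase inhibitor present; the protocol text gives 20 µM as final concentration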
SKN-1 inh = blocks SKN-1 activity in C. elegans | 0.49% of 360,000 active | AID 624304 | C. elegans VP596 Pgst-4::GFP/RFP ratio, acrylamide-induced, 24 h | inhibition, % at 21.8 µM;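 active = interference check ratio from 0.5 to 1.5 plus GFP to RFP signal ratio inhibition reaching or exceeding a fixed threshold, cut at about 30% in these data, passing the limit was not always enough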
EP2 confirm = EP2 receptor cAMP induction, counter-screens negative. shares compounds with EP2 modulator. C6 glioma EP2 cells, cAMP HTRF induction; plus low (about EC15) PGE2 agonist. calls only at 20 µM (by protocol). 47% of 1,300 active;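 active = cAMP induction above 50% in the main assay while under 30% in all four parallel counter assays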;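 also: rat C6 glioma cells stably expressing human EP2 receptor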
PG9 binder conf = PG9 antibody binding, confirmed. shares compounds with PG9 Ab binder. TR-FRET PG9 antibody binding, biochemical. inhibition, % at 6.7 µM. 90% of 1,500 active. AID 651571; in the data active = inhibition above about 9%
PGV04 Ab binding = binds control antibody PGV04 in PG9 binder counter-screen; shares compounds with PG9 Ab binder; TR-FRET PGV04 antibody-gp120 binding, biochemical; inhibition, % at 6.7 µM; 95% of 1,500 active; in the data active = inhibition above about 9.5%
PG9 bind DR = small molecules binding HIV-1 gp120 antibody PG9; IC50, µM; shares compounds with PG9 Ab binder; TR-FRET PG9 antibody-gp120 binding inhibition; 95 tested, under 10 active; in the data active = IC50 below about 10 µM
PGV04 DR counter = PGV04 binding, dose response counter-screen. AID 651937. TR-FRET binding to control antibody PGV04. shares compounds with PG9 Ab binder. 20% of 95 active. IC50, µM
PG126 binding DR = PG126 binding, dose response counter-screen | TR-FRET binding to antibody PG126, counterscreen | shares compounds with PG9 Ab binder | IC50, µM | 20% of 95 active
NR1D1 mod conf = confirmation of modulators of human Rev-erb alpha DNA binding | 61% of 3,000 active | shares compounds with NR1D1 modulator | activation, % at 25 µM | Rev-erb alpha FITC-DNA binding, fluorescence polarization, 90 min;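 active = activation at or above a set limit, or at least 3 SD above the negative control mean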;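 also: 0% = 35 nM protein with DMSO and 100% = 750 nM protein high control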
RORg counter = affects RORgamma DNA binding in a Rev-erb alpha counter-screen | shares compounds with NR1D1 modulator | purified RORgamma protein-FITC-DNA binding, fluorescence polarization | IC50, µM | 8% of 910 active | AID 1259320;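 active = Compounds whose fitted half-maximal concentration for disrupting protein-DNA binding is below 10 micromolar; the record names Rev-erb in its text, so the target is in doubt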
Starred values were filed as active, the others as inactive; i = inactive; . = no result given; + = active, no number. Shown are actives, neighbours in structure and some others; about 2.9% of the full set was active somewhere. Rule as the data show it, unless noted: active = IC50 below about 9 µM; inactive = the rest.

SMILES	EP2 modulator	PG9 Ab binder	RAM network inh	NR1D1 modulator	PGE2 EP2 inh	SKN-1 inh	EP2 confirm	PG9 binder conf	PGV04 Ab binding	NR1D1 mod conf	others
NC(=O)CSc1cn(Cc2ccc(F)cc2)c2ccccc12	-23	2	4	-1	11	-2	.	.	.	.
COc1ccc(-c2ccc(=O)n(CC3CCN(C(=O)c4ccco4)CC3)n2)cc1	-12	.	.	.	.	.	.	.	.	.
O=C1CC(c2ccc(O)c(O)c2)Oc2cc(O)cc(O)c21 (stereo not drawn)	10	0	.	3	15	4	.	.	.	.
Cc1ccc(-n2nc3c(=S)[nH]nc(C)c3c2C)cc1	81*	45*	2	2	.	-2	i	28*	25*	.	PG9 bind DR=>67;PGV04 DR counter=i;PG126 binding DR=i
COc1ccc(-c2nnc3ccc(SCC(=O)Nc4nc5ccccc5s4)nn23)cc1OC	66*	-1	3	46*	17	6	i	.	.	15
Cc1nc(SCCC(=O)O)c2ccccc2n1	83*	22*	0	.	25	-1	i	19*	24*	.
O=S(=O)(O)c1cc(O)c(N=Nc2ccc(O)cc2O)c2ccccc12	.	-16	.	-15	.	88	.	.	.	.
Cc1cccc(NCc2ccccc2OCc2ccccc2F)c1	30	-2	-1	0	5	8	.	.	.	.
CCc1ccc(-c2cc(C(=O)NN3CCOCC3)c3ccccc3n2)s1	15	1	1	8	11	5	.	.	.	.
N#Cc1c(-c2ccco2)nc(SCC(=O)Nc2cccc(Cl)c2)[nH]c1=O	64*	15*	6	-3	21	10	i	28*	32*	.
Nc1c(C(=O)Nc2ccc(Br)cc2)sc2nc(-c3ccco3)ccc12	-31	3	-1	-6	15	12	.	.	.	.
C/C(=N\N(Cc1ccccc1)c1ccccc1)c1ccncc1	75*	-3	4	43*	17	12	+	.	.	40*	RORg counter=>40
COCCN(C(=O)COC(=O)c1c(-c2ccccc2)noc1C)c1c(N)n(Cc2ccccc2)c(=O)[nH]c1=O	.	2	.	3	.	4	.	.	.	.
CCOC(=O)c1c(NC(=O)Cc2cccs2)sc2c1CCCC2	20	-1	2	5	1	3	.	.	.	.
N#CCCSc1ncnc2c1oc1ccccc12	66*	20*	2	2	9	4	i	46*	57*	.
O=C(C1CCCC1)N1CCCC(n2nc(-c3cccs3)ccc2=O)C1 (stereo not drawn)	16	.	.	.	.	.	.	.	.	.
COC(=O)Nc1nc2ccc(SC(C)C)cc2[nH]1	.	-2	.	2	.	-34	.	.	.	.
CC(=O)CSc1nc(-c2cccs2)c(C#N)c(=O)[nH]1	68*	49*	1	1	16	3	i	53*	65*	.
COc1ccccc1C(=O)Nc1ccc2c(c1)nc(CCNC(C)=O)n2C	6	2	1	3	6	-1	.	.	.	.
Cc1nc2ccccc2nc1SCC(=O)N1CCC(C)CC1	65*	38*	0	3	16	13	i	34*	42*	.
CC1CCCN(C(=O)CSc2cnc3ccccc3n2)C1 (stereo not drawn)	68*	30*	-1	4	16	8	i	35*	39*	.
Cc1ccc(NCc2n[nH]c(=S)n2Cc2ccccc2)cc1Cl	55	0	-1	.	6	5	i	.	.	.
Cc1ccc(-n2c(=S)[nH]c3c(oc4ccccc43)c2=O)cc1	74*	18*	1	1	14	3	i	17*	7	.	PG9 bind DR=>67;PGV04 DR counter=>67;PG126 binding DR=>67
CCOC(=O)c1c(NC(=O)c2c(Br)cnn2CC)sc(C)c1C	73*	1	9.1*	28*	14	30	+	.	.	12
Cc1ccc2[nH]c(=O)c(CN(Cc3ccco3)C(c3nnnn3CCc3ccccc3)C(C)C)cc2c1 (stereo not drawn)	24	.	.	.	20	.	.	.	.	.
SMILES	EP2 modulator	PG9 Ab binder	RAM network inh	NR1D1 modulator	PGE2 EP2 inh	SKN-1 inh	EP2 confirm	PG9 binder conf	PGV04 Ab binding	NR1D1 mod conf	others
O=C(CSc1ncnc2c1oc1ccccc12)Nc1ccccc1C(F)(F)F	79*	66*	1	348*	11	8	i	27*	75*	341*
CCOC(=O)c1cc2sc(C)cc2n1CC(=O)C(C)(C)C	31	.	.	.	11	.	.	.	.	.
CCCn1c(-c2cccs2)nc2c1c(=O)[nH]c(=O)n2Cc1ccccc1	72*	1	4	23*	0	0	+	.	.	2
COc1cc(-c2noc(-c3cccc(Cl)c3)n2)cc(OC)c1OC	55	4	2	74*	2	11	+	.	.	123*
N#Cc1c(-c2ccccc2)cc(-c2ccccc2)[nH]c1=O	.	2	.	18	.	-8	.	.	.	.
Cc1ccc(-n2nc3c(c2NC(=O)c2ccc(OC(C)C)cc2)CS(=O)C3)cc1 (stereo not drawn)	17	0	-1	-1	7	11	.	.	.	.
O=C(O)c1ccc(N2C(=O)/C(=C/C=C/c3ccccc3)SC2=S)cc1	80*	-2	1	-2	13	13	+	.	.	.
Cn1c(=O)c(NCCc2ccccc2)c2c3c(cccc31)C(=O)c1ccccc1-2	77*	4	4	97*	2	46	+	.	.	69*	RORg counter=>40
FC(F)(F)c1cc(-c2ccccc2)nc2nc(N3CCOCC3)sc12	67*	1	4	24*	10	7	+	.	.	8
O=C(Cn1c(-c2cccs2)cc2cccnc21)NCCCCn1ccnc1	-47	.	.	.	5	.	.	.	.	.
Oc1ccccc1-c1nc(N2CCCC2)c2ccccc2n1	75*	-2	0	134*	8	-3	i	.	.	69*	RORg counter=6.9*
COC(=O)c1c(NC(=O)c2ccc(Br)s2)sc2c1CCC2	67*	-2	8	25*	9	7	i	.	.	28*
Cc1cc(=O)n(CC(=O)NC2(c3ccc4c(c3)OCO4)CCCC2)c2ccccc12	35	.	.	.	.	.	.	.	.	.
CCc1ccc2[nH]c(=O)c(CN(CCO)C(=O)c3ccc(C)cc3)cc2c1	-13	.	.	.	9	.	.	.	.	.
O=C(O)CCSc1ccc2ccccc2n1	80*	18*	0	-3	10	-1	i	19*	20*	.
